Source: PubChem BioAssay AID2685 (National Center for Advancing Translational Sciences (NCATS), 2010)
In all, about 320,000 compounds went through this assay and about 2,100 (0.66%) were called active. About 53% were inconclusive and are not listed. Calls follow the shape of the dose curve; as a rule, active = well fitted inhibition curve with a large enough effect in the signal ratio, with a control signal flat (not every such curve was filed as active); inconclusive = small, poorly fitted or top-dose-only effect, or effect the other way, or a change in a side signal; inactive = flat fitted curve, though single readings scatter; the % refers to the signal ratio. The list comes from a sample in which actives are over-represented; it also holds similar structures and randomly drawn compounds.

Test: qHTS Assay for Lipid Storage Modulators in Drosophila S3 Cells;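 as to cell number change: cells counted by Cell Tracker Red CMTPX staining in the red channel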
Conditions: BODIPY lipid droplet fluorescence, 18-24 h, cells fed with added oleic acid; cell number change: measured here: cell count max response; series mostly up to 46.1 µM
In short: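 Drosophila S3 cells got compounds at several concentrations plus oleic acid (400 uM solution). Laser-scanning cytometry with 488 nm excitation read lipid droplets at 500-530 nm and cells at 575-640 nm. Percent activity was relative to 20 uM Triacsin C.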
Potency is read from the fitted curve at half-maximal effect.

SMILES | Potency | cell number change [%]
CCCNc1nc2ccccc2c(=O)[nH]1 | inactive | -7.59
CN(C(=O)CSc1nnc(-c2ccccc2)n1C)C1CCS(=O)(=O)C1 (configuration not stated) | inactive | 
Cc1cc(N2CCOCC2)n2ncc(-c3ccccc3)c2n1 | inactive | -5.35
CC(C)(C)n1nc2c(c1NC(=O)c1ccco1)CS(=O)C2 (configuration not stated) | 29.1 µM (active) | -3.33
O=C(COc1ccccc1)NCC1CCCO1 (configuration not stated) | inactive | -0.966
CCN(/C=N/S(=O)(=O)c1ccc(Cl)cc1)CC | inactive | 6.24
NC(=S)N/N=C\c1ccccc1OCc1ccccc1 | inactive | 0.634
CC(=O)c1c(C)[nH]c(C(=O)COC(=O)CN(C)S(=O)(=O)c2ccc(Cl)cc2)c1C | 5.8 µM (active) | 
CCOC(=O)C1CCN(S(=O)(=O)c2ccc(-c3ccccn3)s2)CC1 | inactive | 18.1
Nc1c(Cl)cc(C2=NCCn3c2c2ccc([N+](=O)[O-])cc2[n+]3[O-])cc1Cl | inactive | -13.5
COc1nn(-c2ccccc2)c(=O)c(Cl)c1Cl | 11.6 µM (active) | -20
COCCn1c(=O)[nH]c2cc(C(=O)NC(C)C)ccc2c1=O | inactive | 2.66
CCc1ccc(-c2cc(C)no2)cc1S(=O)(=O)NCc1ccccc1OC | inactive | 2.29
CCC(=O)NC(=S)Nc1ccc(NC(=O)c2ccc([N+](=O)[O-])cc2Cl)cc1 | inactive | -6.05
Cc1ccc(C(=O)c2nc(C(=O)NCCO)nc3ccccc23)cc1 | inactive | 10.6
COc1cc(-c2nc(CCNC(=O)c3ccco3)cs2)cc(OC)c1OC | 18.4 µM (active) | -3.07
CCOC(=O)c1nn(-c2ccc(C)c(C)c2)c(=O)c(C#N)c1C | inactive | -19.4

SMILES | Potency | cell number change [%]
Cc1cccc(CSC2=CS(=O)(=O)c3ccccc3N2)c1 | inactive | 2.06
O=C(O)c1ccc(NC(=O)C2CC=CCC2C(=O)O)cc1 (configuration not stated) | 0.184 µM (active) | 3.62
Cc1cc(S(=O)(=O)NCC(C)C)ccc1OCC(=O)NCc1ccco1 | inactive | 21.6
COc1ccc(C2/C(=C(/O)c3ccc(C)cc3)C(=O)C(=O)N2c2ccccn2)cc1OC (configuration not stated) | inactive | -0.743
CCOc1cccc(/C(O)=C2/C(=O)C(=O)N(CCOC)C2c2ccco2)c1 (configuration not stated) | inactive | 3.12
O=C(O)c1c2c(nc3ccc(Cl)cc13)CCC2 | 0.0517 µM (active) | 
O=C(c1ccc(OC2CCN(CCc3ccccc3)CC2)cc1)N1CCCC(CO)C1 (configuration not stated) | inactive | 4.02
COc1cccc(NC(=O)C2C3C=CC4(O3)C2C(=O)N(CCCN2CCCC(C)C2)C4C(=O)NC2CCCCC2C)c1 (configuration not stated) | inactive | -4.5
c1ccc(CN2CCOCCOCCOCC2)cc1 | inactive | -1.02
Cc1cc(C)n2nc(C(=O)Nc3cccc(S(=O)(=O)N(C)c4ccccc4)c3)nc2n1 | 11.6 µM (active) | -15.3
COC(=O)/C=C1/SC(=Nc2ccc(Cl)c(Cl)c2)NC1=O | inactive | 7.13
CC(C(=O)NCC1(c2ccccc2)CCCC1)N1CCOCC1 (configuration not stated) | inactive | 9.07
COc1ccc(CCNc2ncnc3c2c(C)c(C)n3CCO)cc1OC | inactive | -9.63
O=C(CN1CCOC1=O)N1CCCC(N2CCN(c3cccc(C(F)(F)F)c3)CC2)C1 (configuration not stated) | inactive | -10.2
Cn1nc(-c2ccccc2)c(CO)c1Oc1cccc(C(F)(F)F)c1 | inactive | 9.06
CCOc1cc(C(=O)NCC2CCCO2)cc(OCC)c1OCC (configuration not stated) | inactive | 
